PubChem BioAssay (NCI)
The panel holds about 83,000 compounds, 20% with a hit somewhere; the sample as a whole holds those more often.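 Growth was measured after 48 h exposure to one concentration of compound in 96-well plates. Values under 10 count as active.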 Calls of active or inactive are those of the source.

The molecules below were run on MDA-MB-435 melanoma (assay: NCI-60 one-dose screen, 48 h (100 = growth as untreated, 0 = no growth, -100 = all killed)). Conditions: 10 µM unless noted.

Row | Compound | growth
1 | COc1cc(CNC(=O)CCCC/C=C/C(C)C)ccc1OCc1nnc(Nc2ccc([N+](=O)[O-])cc2)o1 | 71.9% (inactive)
2 | COP(=O)(OC)C(C)(C)CC(=O)CC(C#N)(C#N)C(C#N)C#N | 104% (inactive)
3 | COC(=O)CCC(=O)C(=O)OC | 29.2% [10 mM] (inactive)
4 | Clc1ccc(CNc2c3ccccc3nc3ccccc23)cc1 | 60.7% (inactive)
5 | COc1ccc2nc(NC(=O)CSc3nnc4n3S(=O)(=O)c3ccccc3N4C)sc2c1 | 113% (inactive)
6 | CCc1nc2c(=O)[nH]cnc2o1 | 110% (inactive)

Each molecule was assayed on SW-620 colon in the same assay as above. Conditions: 10 µM unless noted.

Row | Compound | growth
7 | COC(=O)c1c2c(c(C)[n+]([O-])c1C)C(=O)C(NCc1ccc(Cl)cc1)=CC2=O | 45.9% (inactive)
8 | C=C1C(=O)O[C@H]2[C@H]1CC/C(COC(=O)CCSCCC(=O)OC/C1=C/CC[C@@]3(C)O[C@H]3[C@H]3OC(=O)C(=C)[C@@H]3CC1)=C\CC[C@@]1(C)O[C@@H]21 | -23.5% (active)
9 | Cc1c(-n2nnc(-c3nc4ccccc4s3)c2N)c(=O)n(-c2ccccc2)n1C | 106% (inactive)
10 | O=C(c1cc2ccccc2o1)c1nn(-c2ccccc2)/c(=N/N=Cc2cn(-c3ccccc3)nc2-c2cc3ccccc3oc2=O)s1 | 97.1% (inactive)
11 | C=CCn1c(SCC(=O)NCc2cc(C)c(O)c(C)c2)nc2ccc(Cl)cc2c1=O | 102% (inactive)
12 | CNC(=O)c1c(NC(=O)c2ccc(C(F)(F)F)cc2)sc2c1CCC(=O)C2 | -55.8% (active)
13 | O=C(Nc1ccc(-c2nc(N3CCOCC3)c3cccn3n2)cc1)Nc1cccnc1 | 8.71% (active)
14 | COc1ccc(/C(C)=C(/c2ccc(OCCCN(C)C)cc2)c2ccc(OC(=O)Cc3ccccc3)cc2)cc1 | 91.8% (inactive)
15 | O=C(NCc1ccccc1)Nc1ccccc1CNc1nc(Nc2ccc(OCCN3CCCC3)cc2)ncc1Cl | 77.1% (inactive)
16 | CN1C(=O)/C(=C/c2ccc(C(=O)Nc3ncc(Cc4ccc(Cl)cc4)s3)cc2)SC1=S | 28.9% (inactive)
17 | CCN1C(=O)N(CC)C2C1NN=c1s/c(=C\c3cccc([N+](=O)[O-])c3)c(=O)n12 (stereo unspecified) | 21.1% (inactive)
18 | CCN(CC)CCOc1ccc(C(=C(C)c2ccc(Cl)cc2)c2ccc(OCCN(CC)CC)cc2)cc1 | -75.6% (active)
19 | C/C(=N\NC(=O)c1ccccc1O)c1cccc(/C(C)=N/NC(=O)c2ccccc2O)n1 | 31.2% (inactive)
20 | O=[N+]([O-])c1ccc(-c2nc(N3CCOCC3)c3c4c(sc3n2)CCCC4)cc1 | 95.1% (inactive)
21 | O=C(Nn1c2c(sc1=Nc1ccccc1)C(=O)c1ccccc1C2=O)c1cc2ccc1CCc1ccc(cc1)CC2 | 75.9% (inactive)
22 | N=C(N)c1ccc(-c2ccc(-c3cc(Cl)cc(Cl)c3)o2)o1 | -87.4% (active)
23 | O=C(NNc1nccc(Nc2ccc(S(=O)(=O)Nc3ccncc3)cc2)n1)c1ccccc1 | 106% (inactive)
24 | O=C1/C(=C/c2cccs2)SC(=S)N1CCCN1CCOCC1 | 101% (inactive)
25 | CCN(CC)C(=S)SC(SC(=S)N(CC)CC)C(=O)c1nnn(-c2ccc([N+](=O)[O-])cc2)c1C | 95.5% (inactive)
26 | C=C(C)[C@@H]1CC[C@]2(C(=O)O)CC[C@]3(C)[C@H](CC[C@@H]4[C@@]5(C)C[C@@H](Cc6cn(CCO[C@@H]7O[C@H](COC(C)=O)[C@H](OC(C)=O)[C@H](OC(C)=O)[C@H]7OC(C)=O)nn6)[C@H](O)C(C)(C)[C@@H]5CC[C@]43C)[C@@H]12 | 77.1% (inactive)

Row | Compound | growth
27 | O=C(Cn1cc(CN2CCCCCC2)nn1)Nc1ccc2c(ccn2Cc2ccccc2)c1 | 96.9% (inactive)
28 | COc1ccc(C(c2cc(OC)c(OC)c(OC)c2)N2CCN(c3ccccc3)CC2)cc1 (stereo unspecified) | 74.1% (inactive)
29 | CCN(CC)CCNC(=O)c1cn2ncnc(Oc3ccc(NC(=O)Nc4ccc(Cl)c(C(F)(F)F)c4)c(F)c3)c2c1C | -62.1% (active)
30 | Cc1ccc(-n2c(=S)[nH]c3sc4c(c3c2=O)CCC(=O)C4)cc1 | 17.8% (inactive)
31 | C/C(Nc1ccc(Cl)c(Cl)c1)=C1\CCOC1=O | 111% (inactive)
32 | COc1cc(-c2cc(-c3cccs3)c(C#N)c(N3CCOCC3)n2)cc(OC)c1OC | 4.28% (active)
33 | CCN1CC(=O)N(/N=C2\C(=O)Nc3ccccc32)C1=S | 87% (inactive)
34 | C=CCn1cc(-c2nc3ccccc3s2)c2cc(-c3ccc4c5c(cccc35)C(=O)N(N)C4=O)ccc21 | 98.5% (inactive)
35 | N=C(N)c1ccc(-c2ccc(-c3ccc(Cl)cc3)s2)nc1 | -83.5% (active)
36 | Cc1cc2c(O)c(-c3cccc(Cl)c3)c3sc(=O)oc3c2cc1C | 35% (inactive)
37 | N#Cc1cccc(NC(=O)c2oc3ccccc3c2-c2cnn(-c3ccccc3)c2)c1 | 89% [50 µM] (inactive)
38 | Cc1cc2c(O)c(-c3cc(Cl)ccc3Cl)c3sc(=O)oc3c2cc1C | 57.8% (inactive)
39 | Cc1ccccc1NC(=O)c1sc2nc(C)c(C(=O)/C=C/c3ccccc3)cc2c1N | -10.5% (active)
40 | COc1cc(NC(C)CCCNC(C)C)c2ncccc2c1OC (stereo unspecified) | 92.6% (inactive)
41 | COc1cc(CNC(=O)CCCC/C=C/C(C)C)ccc1OCc1nnc(Nc2ccc([N+](=O)[O-])cc2)o1 | 67.3% (inactive)
42 | COP(=O)(OC)C(C)(C)CC(=O)CC(C#N)(C#N)C(C#N)C#N | 104% (inactive)
43 | COC(=O)CCC(=O)C(=O)OC | 29.9% [10 mM] (inactive)
44 | Clc1ccc(CNc2c3ccccc3nc3ccccc23)cc1 | 31% (inactive)
45 | COc1ccc2nc(NC(=O)CSc3nnc4n3S(=O)(=O)c3ccccc3N4C)sc2c1 | 107% (inactive)
46 | CCc1nc2c(=O)[nH]cnc2o1 | 106% (inactive)
